About 65 (0.3%) of roughly 24,000 compounds were called active.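 How the source made its calls: active means share of bacteria positive for the green fluorescent reporter and its mean brightness both inhibited by 50% or more; inactive means the rest, inconclusive results apart.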 What follows is part of a selection rich in actives, with near analogues and random picks from the rest.
Experiment: blockers of AIP-driven agr signalling in S. aureus – RNAIII-GFP reporter, flow cytometry, primary screen (AID 527);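 further: 0% = AIP-stimulated control and 100% = unstimulated bacteria without AIP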
Settings: S. aureus RN6390 RNAIII-GFP reporter, AIP-induced, flow cytometry 3 h, at 2 µM, stronger effect = higher value
[1] = measured here: inhibition of GFP MFI

| SMILES | inhibition | inhibition [1] |
| --- | --- | --- |
| CCOC(=O)c1cn(CC(=O)Nc2ccc(C(C)C)cc2)nn1 | 2.3% (inactive) | 13.3% |
| CCOc1ccc(/C(O)=C2/C(=O)C(=O)N(Cc3cccnc3)C2c2ccc(N(C)C)cc2)c(C)c1 (centres undefined) | -1.8% (inactive) | -3.1% |
| CCc1nnc(NC(=O)c2ccc(S(=O)(=O)NC3CCCCC3)cc2)s1 | 0.3% (inactive) | 4.5% |
| Cc1ccccc1S(=O)(=O)Cc1ccc(C(=O)NCCN2CCCCC2C)o1 (centres undefined) | 1.5% (inactive) | -6.9% |
| CC1CCCCN1S(=O)(=O)c1ccc(C(=O)Nc2nnc(-c3cccs3)o2)cc1 (centres undefined) | 65.9% (active) | 62.3% |
| Cc1nc2ccc(S(=O)(=O)NC(C(=O)N3CCCCCC3)C(C)C)cc2s1 (centres undefined) | 0.8% (inactive) | -1% |
| C=CCOc1ccc(/C=N/n2cncn2)cc1OC | 0.5% (inactive) | -15.3% |
| NC(=O)C1(N2CCCCC2)CCN(C(=O)c2ccc(C#Cc3ccccc3)o2)CC1 | 14.7% (inactive) | 41.9% |
| CCOc1ccc(NCCC(=O)c2ccc3c(c2)OCO3)cc1 | -0.1% (inactive) | 10.4% |
| O=C(NCc1ccco1)C1CCCN(S(=O)(=O)c2cnc[nH]2)C1 (centres undefined) | 3.6% (inactive) | 9.1% |
| Cc1cccc(C2c3c(n(C)c(=O)n(C)c3=O)N=C3c4ccccc4C(=O)C32)c1 (centres undefined) | 1.5% (inactive) | 20.3% |
| O=C(CN1CCOCC1)N1CCCc2c1c(=O)oc1ccc(OCc3ccccc3)cc21 | 7.9% (inactive) | 27.4% |
| COc1ccccc1C(=O)N1CCN=C1SCc1cccnc1 | -1.3% (inactive) | -5.4% |
| Cc1nc2nc[nH]n2c(=O)c1NC(=O)c1cccc(OCC(C)C)c1 | -5.4% (inactive) | -8.1% |
| CCOc1ccc(-c2nnn(CC(=O)N3CCN(c4ccc(F)cc4)CC3)n2)cc1OCC | 0.7% (inactive) | 1.3% |
| CC(=O)C1C(c2cccc(Oc3ccccc3)c2)NC(=O)NC1(O)C(F)(F)F (centres undefined) | 18.4% (inactive) | 32% |
| CN(C)CCCn1c(N)c(C#N)c2nc(C#N)c(C#N)nc21 | -1% (inactive) | 1.8% |
| Cc1cc(C)c2c(n1)nn1c(N3CCOCC3)cc(C)nc21 | -1.1% (inactive) | 1.4% |
| CCOC(=O)N1CCN(C(=O)c2cnc3n(c2=O)CCS3)CC1 | -0.4% (inactive) | 7.7% |
| CC(=O)NC(Cc1ccc(F)cc1)C(=O)O (centres undefined) | -5.3% (inactive) | -7.6% |
| CC1CC(C)CN(CC(=O)Nc2ccc(S(N)(=O)=O)cc2)C1 (centres undefined) | -0.3% (inactive) | -0.4% |

| SMILES | inhibition | inhibition [1] |
| --- | --- | --- |
| CCCCC(=O)Nc1cc(C)c2c(=O)oc3ccccc3c2n1 | 43.3% (inactive) | 69.9% |
| COc1ccc(Cl)cc1S(=O)(=O)N1CCN(CC(=O)C(C)(C)C)CC1 | -2.8% (inactive) | -8.9% |
| COC(=O)Nc1ccc(S(=O)(=O)N(C)CC(F)(F)C(F)F)cc1 | -3.8% (inactive) | -5.8% |
| O=C(NCCc1ccccn1)c1ccc(COc2ccccc2)o1 | -0.4% (inactive) | -1.9% |
| Cc1cc(NC(=O)CSc2nnc(-c3ccc(Cl)s3)o2)no1 | -5.9% (inactive) | -26.8% |
| CCS(=O)(=O)N1CCCC(C(=O)NCCCN(C)Cc2ccccc2)C1 (centres undefined) | -4.7% (inactive) | -9.5% |
| CCCCN=C(N)/C(C(=O)OCC)=C(\O)c1ccc(OC)cc1 | 0.5% (inactive) | 11.9% |
| COc1cccc(N2C(=O)C3CCCN3C2c2ccc(F)cc2)c1 (centres undefined) | -4.7% (inactive) | -8.4% |
| Cc1ccc(NC2=NC(c3ccccc3)n3c(nc(C)cc3=O)N2)cc1 (centres undefined) | -2.1% (inactive) | -6.2% |
| O=C(CCn1c(=O)[nH]c2ccccc2c1=O)NCCCN1CCN(c2cccc(Cl)c2)CC1 | -4.8% (inactive) | -25.8% |
| CCOC(=O)Cn1c(=O)oc2cc(S(=O)(=O)N(C)Cc3ccco3)ccc21 | -6.4% (inactive) | -10.2% |
| COC(=O)c1ccc(NC(=O)C(C)N2C(=O)c3ccccc3C2=O)cc1 (centres undefined) | -1.2% (inactive) | -12.9% |
| Cc1nc2ccc(S(=O)(=O)NCC(=O)NCCN3CCCCC3C)cc2s1 (centres undefined) | -2.2% (inactive) | -14.7% |
| COc1ccc(N2CCN(CCNC(=O)CCN3C(=O)COc4ccccc43)CC2)cc1 | -0.3% (inactive) | 5.4% |
| CCC1=C(C(=O)OC)C(c2cc(OC)ccc2OC)C(C#N)=C(N)O1 (centres undefined) | -0.3% (inactive) | 1.1% |
| CCOCCCN1C(=O)CN(C2CCCCC2)C(=O)C1c1ccc(OCC)c(OC)c1 (centres undefined) | 0.8% (inactive) | 4.3% |
| CCN(Cc1nc2ccccc2c(=O)[nH]1)Cc1cc(=O)oc2cc(C)c(C)cc12 | 4.2% (inactive) | 13.1% |
| COc1ccc(NC(=O)CCNC(=O)Cn2ccc3ccccc3c2=O)c(OC)c1 | -1.1% (inactive) | -13.6% |
| COc1cccc(N2CCN(C3CC(=O)N(c4ccc(Cl)cc4)C3=O)CC2)c1 (centres undefined) | -2.7% (inactive) | -50.4% |
| Cc1ccc(C)c(N2CCN(C(=O)CCc3nc4ccccc4[nH]3)CC2)c1 | 5.3% (inactive) | 36.1% |
| COc1cc2[nH]c(=S)n(CCN3CCCCC3C)c(=O)c2cc1OC (centres undefined) | 2.3% (inactive) | 17.7% |

| SMILES | inhibition | inhibition [1] |
| --- | --- | --- |
| COc1ccc(OC)c(C2N(c3ccccn3)C(=O)C3CCCN32)c1 (centres undefined) | -2.2% (inactive) | -7.1% |
| CCOc1cc(C(=O)Nc2ncccn2)cc(OCC)c1OCC | -0.2% (inactive) | 0.7% |
| COC(=O)c1ccc(CN(c2ccccc2OC)S(=O)(=O)c2cccs2)o1 | -0.8% (inactive) | -15.8% |
| CC(=O)c1cccc(S(=O)(=O)N2CCC(n3nnc4cc(F)ccc43)CC2)c1 | -1.4% (inactive) | -26.3% |
| COc1ccc(-n2ncc3c(N4CCCc5ccccc54)ncnc32)cc1 | -3.1% (inactive) | -2.2% |
| Cc1ccc(C(c2sc3nc(C)nn3c2O)N2CCN(c3ccc(F)cc3)CC2)cc1 (centres undefined) | 1.8% (inactive) | -4.2% |
| COc1ccc(S(=O)(=O)Nc2ccc(S(=O)(=O)N3CCCCC3)cc2)cc1OC | -3.8% (inactive) | -10.7% |
| Cc1c(NC(=O)C(C)OC(=O)c2cc3c4ccccc4n(C)c3s2)c(=O)n(-c2ccccc2)n1C (centres undefined) | 0.6% (inactive) | 3.3% |
| Cc1cc(Nc2cccc(C)c2C)n2ncnc2n1 | 0% (inactive) | 1.4% |
| CN(C(=O)C1CCOC1)c1nnc(-c2cccnc2)s1 (centres undefined) | -2.1% (inactive) | 1.3% |
| O=C(CC(NCCN1CCOCC1)C(=O)O)Nc1cccc(Cl)c1 (centres undefined) | -0.4% (inactive) | 7.8% |
| CCC(=O)c1ccc(OCC(O)CN2C(=O)NC(C)(C)C2=O)cc1 (centres undefined) | -0.8% (inactive) | -2.7% |
| COc1ccc(C(=O)NCc2cn3ccccc3n2)cc1 | -9.5% (inactive) | -17.4% |
| O=C(O)C1C2C=CC(C2)C1C(=O)N1CCN(CCO)CC1 (centres undefined) | -0.3% (inactive) | -23.2% |
| CCn1cc(C(=O)NCC2CCCO2)c(=O)c2cc(S(=O)(=O)N3CCCCC3)ccc21 (centres undefined) | -8.4% (inactive) | -14.4% |
| O=C(Nc1ccncc1)c1cc2ccccc2o1 | 0% (inactive) | 2.6% |
| COc1cccc(OC)c1OCCN1CCN(C(=O)c2ccco2)CC1 | -1% (inactive) | 4.2% |
| COc1ccc(C2CC(c3ccc(C)cc3)Nc3ncnn32)cc1 (centres undefined) | -0.4% (inactive) | 12.6% |
| CCCCN(C)C(=O)c1ccc2c(c1)N(CC)C(=O)c1ccccc1S2(=O)=O | -3% (inactive) | -32.6% |
| Cc1cc(=O)n2nc(N3CCCC3C(=O)NCCCN3CC(C)CC(C)C3)sc2n1 (centres undefined) | 2.5% (inactive) | 17.6% |
| CC(C)CCNC(=O)CCNS(=O)(=O)c1ccc(Cl)cc1 | 2.3% (inactive) | 8% |

| SMILES | inhibition | inhibition [1] |
| --- | --- | --- |
| CC1CCN(c2oc(-c3ccccc3F)nc2C#N)CC1 | 0.5% (inactive) | 3.2% |
| CCOC(=O)c1ccc(Nc2cc(C)nc3nc(C)nn23)cc1 | -5.5% (inactive) | -32.8% |
| COc1cc(C2C(C#N)=C(N)Oc3n[nH]c(-c4ccccn4)c32)cc(OC)c1OC (centres undefined) | -3.4% (inactive) | 8.1% |
| Cn1c(COc2ccc(Cl)cc2)nc2ccccc2c1=O | -6.8% (inactive) | -42.8% |
| COc1ccc(N2C(=O)c3cccc4cccc(c34)C2=O)nn1 | -1.1% (inactive) | -16.4% |
| CCN(CC)CCNC(=O)Cn1cnc2sc(C)c(S(=O)(=O)N3CCOCC3)c2c1=O | -4.4% (inactive) | -7.2% |
| CSC1=NCCN1C(=O)c1ccc(S(=O)(=O)N2CCOCC2)cc1 | -5.9% (inactive) | -16.9% |
| O=C(CCOc1ccccc1)NCc1ccccc1 | 1.7% (inactive) | 8.4% |
| CCC(=O)N1CCN=C1SCc1ccc(F)cc1 | 1.7% (inactive) | 7.4% |
| O=C(CSc1nc2ccccc2o1)N1CCN(c2ccc(Cl)cc2)CC1 | 0.5% (inactive) | 5.2% |
| CC(C)N1C(=O)C2C(C(=O)NC3CCCCC3)C3C=CC2(O3)C1C(=O)NC1CCCC1 (centres undefined) | -2.6% (inactive) | -16.1% |
| CC(=O)NCC(=O)N(C)C(C(=O)Nc1ccc2c(c1)OCCO2)c1ccccc1 (centres undefined) | 0.7% (inactive) | 7.7% |
| CCn1cc(C(=O)N2CC=C(c3ccccc3)CC2)c(=O)c2ccc(C)nc21 | 17.2% (inactive) | 30.6% |
| CCOc1ccc(CNC(=O)C2CCC(=O)N2C2CCCC2)cc1OC (centres undefined) | 3.8% (inactive) | 11.6% |
| CCN(CC)C(=O)CCC(=O)Nc1ccc(C(=O)OC)cc1 | 0.7% (inactive) | 0% |
| C=CCn1c2ccccc2c2nnc(SC(CC)C(=O)Nc3nc(C)c(C(=O)OCC)s3)nc21 (centres undefined) | 28.9% (inactive) | 48.3% |
| O=C(CN1C(=O)CSc2ncccc21)N1CCOCC1 | -5.1% (inactive) | -14.2% |
| COc1cc2cc(CN(CCN3CCCC3)C(=O)Nc3ccccc3Cl)c(=O)[nH]c2cc1OC | -3.5% (inactive) | -20.1% |
| CS(=O)(=O)NCc1ccc(C(=O)NCc2ccccc2)cc1 | -0.2% (inactive) | -1.2% |

— PubChem BioAssay AID527 (NMMLSC, 2006)
